The source of these data is PubChem BioAssay (Tox21).

Molecules are shown by their SMILES. Inconclusive results are not listed. Where a call stands in place of a potency, no number is given. Active and inactive are the calls of the source. Calls follow the shape of the dose curve; as a rule, active = well fitted cell-killing curve with a large enough effect in the repeat runs; inconclusive = weak or mixed curves, or effect the other way; inactive = flat fitted curve, though single readings scatter.
Potency is read from the fitted curve at half-maximal effect.

This assay can be described thus: Human pregnane X receptor (PXR) small molecule agonists, qHTS cell viability counter screen (AID 1346977). Also: nearly all actives have a fitted effect of over 50% in size. To be noted: PXR-Luc HepG2 viability, CellTiter-Fluor, 24 h; series mostly up to 92.4 µM. The essentials: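 PXR-Luc HepG2 cells in medium with 5% charcoal-stripped FBS were pre-incubated 5hr, then exposed to compounds for 24hr at 37C. Viability was read in the same wells by CellTiter-Fluor fluorescence, reagent added after 23hr with a 1hr incubation.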
(Quantitative high-throughput screening tests each substance at several concentrations.)
As for `CCCCC(CC)COC(=O)OOC(C)(C)C` (centres undefined), the Potency entry was “inactive”.
`O=C1C2(Cl)C3(Cl)C4(Cl)C(Cl)(Cl)C5(Cl)C3(Cl)C1(Cl)C5(Cl)C24Cl` (centres undefined): the Potency is 42.6 µM (active).
Then `CNC(=O)O/N=C(\C)C(C)S(C)(=O)=O` (centres undefined), with “inactive”; and `CCO/N=C(\CC)C1=C(O)CC(c2c(C)cc(C)cc2C)CC1=O` (centres undefined), with “inactive”.
Next, `O=c1[nH]c2cc(Cl)ccc2n1C1CCNCC1`: “inactive”; `CC(=O)[O-].CC(=O)[O-].[Co+2]`: “inactive”; `O.O.O.O=C([O-])[C@H]([O-])[C@@H]([O-])C(=O)[O-].O=C([O-])[C@H]([O-])[C@@H]([O-])C(=O)[O-].[K+].[K+].[Sb+3].[Sb+3]`: “inactive”.
On to `O=c1[nH]c(Cl)c(Cl)cc1Cl`, for which the Potency result is “inactive”.
Then `[C-]1=CC=CC1.[Cl][Zr+2][Cl].c1cc[cH-]c1`, with “inactive”; and `Clc1ccc(C2(Cn3cncn3)OCCO2)c(Cl)c1`, with “inactive”; and `CCC(OC(C)=O)C(CC(C)NC)(c1ccccc1)c1ccccc1` (centres undefined), with 27.5 µM (active).
Next, `CCC[CH2][Sn]([CH2]CCC)([CH2]CCC)[O][Sn]([CH2]CCC)([CH2]CCC)[CH2]CCC`: 0.533 µM (active); `CCOP(=S)(OCC)Oc1cc(C)nc(N(CC)CC)n1`: “inactive”.
Then `Nc1c(Cl)c(Cl)c(Cl)c(Cl)c1Cl`, with “inactive”.
As to `C1=CCC=C1`, the Potency entry is “inactive”.
Next, `Nc1ccccc1-c1ccccc1`: “inactive”; `Cc1c([N+](=O)[O-])c(C)c([N+](=O)[O-])c(C(C)(C)C)c1[N+](=O)[O-]`: “inactive”; `CC(C)Br`: “inactive”.
Next, `C=C(C)C(=O)[O][Sn]([CH2]CCC)([CH2]CCC)[CH2]CCC`: 0.306 µM (active).
